Structures can show the parent of a compound that is named as a salt. ± gives the standard deviation.
System: Danio rerio Tg(wt1b:EGFP) embryo, pronephros
Assay: glomerular separation, fold change vs DMSO control; higher = glomeruli further apart (abnormal)
Settings: 25 µM; exposure: 24-48 hpf
Procedure, shortened: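 Dechorionated Tg(wt1b:EGFP) zebrafish embryos were treated with 25 μM compound in 0.5% DMSO, in HEPES-buffered E3 with 0.003% PTU, from 24 to 48 hpf at 28.5°C. On maximum projections of dorsal pronephros images, 16 hand-placed reference points in Fiji gave distances and angles, and values more than 2 SD from the feature mean were left out. Results are fold changes over the mean of same-day DMSO-treated embryos.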

| Compound | glomerular separation |
| --- | --- |
| CC(=O)OC(C)C[N+](C)(C)C (stereo not given) [Methacholine chloride] | 0.765 ± 0.28 |
| CCCc1cc(C(N)=S)ccn1 [Prothionamide] | 0.957 ± 0.36 |
| CC(N/C(=N\C#N)Nc1ccncc1)C(C)(C)C (stereo not given) [Pinacidil] | 0.881 ± 0.21 |
| CC(COc1ccccc1)N(CCCl)Cc1ccccc1 (stereo not given) [Phenoxybenzamine hydrochloride] | 1.05 ± 0.59 |
| CN1CCN(C(c2ccccc2)c2ccccc2)CC1 [Cyclizine hydrochloride] | 0.835 ± 0.14 |
| Cc1cc(NC(=O)C2=C(O)c3ccccc3S(=O)(=O)N2C)no1 [Isoxicam] | 1.19 ± 0.55 |
| CN(C)CCC(c1ccc(Br)cc1)c1ccccn1 (stereo not given) [Brompheniramine maleate] | 0.985 ± 0.22 |
| CCOc1ccc(NC(C)=O)cc1 [Phenacetin] | 1.14 ± 0.31 |
| Cc1cc(NS(=O)(=O)c2ccc(N)cc2)no1 [Sulfamethoxazole] | 0.872 ± 0.23 |
| CN1CCN2c3ccccc3Cc3ccccc3C2C1 (stereo not given) [Mianserine hydrochloride] | 1.3 ± 0.59 |
| CCC1(C)CC(=O)NC1=O (stereo not given) [Ethosuximide] | 0.979 ± 0.37 |
| CN(C)CCOC(c1ccccc1)c1ccccc1 [Diphenhydramine hydrochloride] | 0.907 ± 0.28 |
| CC(C(=O)O)c1ccc2c(c1)Cc1cccnc1O2 (stereo not given) [Pranoprofen] | 0.724 ± 0.18 |
| CCN(CC)Cc1cc(Nc2ccnc3cc(Cl)ccc23)ccc1O [Amodiaquin dihydrochloride dihydrate] | 0.602 ± 0.18 |
| CC(=O)OCC(=O)NCCCOc1cccc(CN2CCCCC2)c1 [Roxatidine Acetate hydrochloride] | 1.07 ± 0.37 |
